# In all, about 63,000 compounds went through this assay and about 75 (0.1%) were called active. This excerpt belongs to a sample that is enriched for actives. Unmarked numbers belong to inactive results. Cut-off read from the data, not from the text of the source: active = inhibition above about 21%; inactive = the rest.
# Biological target: Cathepsin B (Homo sapiens) (UniProt P07858)
# Experiment: blockers of cathepsin B proteolysis – biochemical, fluorogenic substrate, primary screen (AID 453);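 note: 0% = enzyme with no compound and 100% = no enzyme blank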
# Details: purified cathepsin B, fluorescence, active compounds read high,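 tested at 10 µM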
row,SMILES,inhibition
1,COc1ccccc1-c1nnc(SCC(=O)N2CC(C)CC(C)C2)o1 (stereo unspecified),-0.15%
2,CCOC(=O)c1c(NC(=O)CSc2nnc(CN3CCOCC3)n2C)sc2c1CCCC2,-0.13%
3,COCc1cc(C)nc(Nc2cc(C)ccc2C)c1C#N,4.86%
4,O=C1c2cccc3cccc(c23)N1CN1CCN(c2ccccn2)CC1,2.14%
5,CC1CSc2nnc(CCc3ccccc3)n21 (stereo unspecified),-1.7%
6,CC1(C)CC(=O)C(C2=NC(C)(C)Cc3ccccc32)=C(O)C1,0.19%
7,CCCc1nc2c3cnn(-c4cccc(Cl)c4)c3ncn2n1,-2.64%
8,Cc1ccsc1CNn1cnnc1SCc1ccccc1F,2.13%
9,O=C(O)CCC(=O)NCc1ccc2[nH]c3c(c2c1)CCCC3,3.83%
10,CC(C)OC(=O)C(C#N)c1nc2ccccc2nc1N1CCN(Cc2ccc3c(c2)OCO3)CC1 (stereo unspecified),0.39%
11,O=C(C1CCN(S(=O)(=O)c2cnc[nH]2)CC1)N1CCN(Cc2ccc3c(c2)OCO3)CC1,5.41%
12,O=C(CN1CCN(c2ncc(C(F)(F)F)cc2Cl)CC1)Nc1ccc2c(c1)OCO2,10.7%
13,N#CCSc1nc2ccccc2c(=O)n1-c1ccccc1,5.09%
14,CC(C)(C)Oc1ncc(Br)c(OC(C)(C)C)n1,-1.01%
15,COc1ccc(N2C(=O)C3CCCN3C2c2cccs2)cc1 (stereo unspecified),2.37%
16,N#Cc1c(N)n(CCOC(=O)c2ccc(Cl)cc2)c2nc3ccccc3nc12,0.87%
17,CCCCCC(=O)Nc1ccc2oc(-c3ccncc3)nc2c1,-2.27%
18,Cc1ccccc1C(OCC(O)CN1CCCCC1CCO)c1ccccc1 (stereo unspecified),2.98%
19,O=C1N(Cc2ccc3c(c2)OCO3)c2ccccc2C1(O)c1c[nH]c2ccccc12 (stereo unspecified),-2.6%
20,CCC(=O)c1ccc(OCC(O)CN2C(=O)NC(C)(C)C2=O)cc1 (stereo unspecified),2.56%
21,C=CCn1c(C2CC(=O)N(c3ccc(C)cc3)C2)nc2ccccc21 (stereo unspecified),-1.25%
22,Cc1ccc(C(=O)Nc2ccc3c(c2)OCO3)cc1S(=O)(=O)N1CCCCC1,49.6% (active)
23,CC(NC(=O)CN1CCN(Cc2ccc(Cl)cc2)C1=O)c1ccc2c(c1)OCCO2 (stereo unspecified),0.3%
24,Cc1ccc(C(C(=O)NC2CCCCC2)N(C(=O)c2csnn2)C2CC2)o1 (stereo unspecified),4.47%

row,SMILES,inhibition
1,CCOc1cccc(-c2nn3c(-c4ccccn4)nnc3s2)c1,0.42%
2,CC(C)C(=O)N1CCN(c2nc(-c3ccccc3)c3c(c2C#N)CC(C)(C)OC3)CC1,1.01%
3,O=C(NCC(F)(F)F)Nc1nnc(C(F)(F)F)s1,2.4%
4,CCCC(=O)N1CCc2[nH]c3ccccc3c2C1,0.39%
5,O=C(CN1CCOc2ccccc21)N1CCC(Cc2ccccc2)CC1,0.85%
6,CCN(CC)CCCNC(=O)c1cc(-c2cccc(Cl)c2)on1,4.03%
7,CC(C)c1nc(N2CCOCC2)c(C#N)c2c1COC(C)(C)C2,1.28%
8,COc1c(O)cccc1-c1nnn(CCC(=O)OCC(=O)c2ccccc2)n1,0.08%
9,CCC(=O)c1ccc(OCC(O)CN2CC(C)OC(C)C2)cc1 (stereo unspecified),1.68%
10,COc1ccc(CCNC(=O)C2CCCN(Cc3nc(-c4cccc(Cl)c4)oc3C)C2)cc1OC (stereo unspecified),3.18%
11,Cc1ccc(Nc2nc(CSc3nnnn3-c3ccccc3)cc(=O)[nH]2)cc1,1.57%
12,CCCCN=C(N)/C(C(=O)OCC)=C(\O)c1ccc(OC)cc1,-2.85%
13,Cc1ccc(F)cc1NC(=O)Cc1nn(C)c(=O)c2ccccc12,2.55%
14,O=C(CSc1nnnn1C1CCCC1)Nc1ccc2c(c1)OCCO2,-2.88%
15,CCOC(=O)N1CCN(CC(=O)n2c(C)c(C)c3ccccc32)CC1,-1.09%
16,Cc1ccc(C(=O)NCC(=O)O)cc1S(=O)(=O)N1CCCCC1,6.73%
17,CCOc1ccc(/C(O)=C2/C(=O)C(=O)N(Cc3cccnc3)C2c2ccc(N(C)C)cc2)c(C)c1 (stereo unspecified),1.4%
18,COc1ccccc1CNC(=O)CCCNS(=O)(=O)c1cccc2nsnc12,3.57%
19,Cn1c(=O)oc2cc(S(=O)(=O)N3CCC(C(=O)Nc4ccc(OC(F)(F)F)cc4)CC3)ccc21,1.08%
20,COCCn1c(SCC(=O)Nc2cc(Cl)ccc2OC)nc2c(c1=O)SC(C)C2 (stereo unspecified),-1.89%
21,COC(=O)c1ccccc1NC(=O)CN(Cc1ccccc1)S(C)(=O)=O,-3.25%
22,COc1cccc(-c2nnc(NC(=O)c3ccc(S(=O)(=O)N(CC(C)C)CC(C)C)cc3)o2)c1,3.9%
23,CSc1ncccc1C(=O)OCC(=O)N1CCOCC1,4.46%
24,Nc1scc(-c2ccncc2)c1Cl,3.27%

row,SMILES,inhibition
1,COc1ccc(CCN2C(=O)c3[nH]nc(-c4ccccc4O)c3C2c2ccc(C)cc2)cc1OC (stereo unspecified),-1.75%
2,CCCCC(=O)Nc1ccc(C(=O)NCCCn2ccnc2)cc1,-0.94%
3,Cc1cc(N=CC2=C(O)CCCC2=O)no1,-1.03%
4,O=C(COC(=O)C12CC3CC(CC(C3)C1)C2)NCc1ccco1,-3.05%
5,O=C(CCSc1ccccc1)NCCSc1ccccn1,5.87%
6,Cc1noc(/C=C/N(C)C)c1S(=O)(=O)N1CCCC(C(=O)NCc2ccco2)C1 (stereo unspecified),4.93%
7,O=CN1CCN(C2CC(=O)N(c3ccc4c(c3)OCO4)C2=O)CC1 (stereo unspecified),-5.45%
8,CC(=O)C1=C(O)C(=O)N(c2ccc(S(N)(=O)=O)cc2)C1c1ccccc1F (stereo unspecified),-1.52%
9,COc1ccc(C(=O)Nc2ccc3c(c2)OCO3)cc1OC,1.65%
10,Cc1nnc(N(Cc2ccco2)C(=O)c2ccno2)s1,-4.93%
11,O=C1N=C(N2CCOCC2)CS1,3.2%
12,COc1ccc(NC2CC(=O)N(C)C2=O)cc1 (stereo unspecified),-3.47%
13,CCOC(=O)c1ccc(Nc2cc(C)nc3nc(C)nn23)cc1,-3.59%
14,O=C(OCC(O)C(O)COC(=O)c1ccccc1)c1ccccc1 (stereo unspecified),0.46%
15,CC(C)OC(=O)c1cc(NC(=O)C2C3CCC(O3)C2C(=O)O)cc(C(=O)OC(C)C)c1 (stereo unspecified),2.7%
16,Cc1ccccc1CSc1nnc(Cn2c(=O)sc3ccccc32)n1C,1.64%
17,Cc1cc(NC(=O)CSc2nnc(-c3ccc(Cl)s3)o2)no1,1.24%
18,Cc1ccc(-n2c(N)c(C(=O)N3CCOCC3)sc2=S)c(C)c1,-2.06%
19,N#Cc1ccccc1-n1c(N)c(C(=O)N2CCCC2)sc1=S,4.81%
20,COc1ccc(CCNC(=O)CSc2nnc(CNC(=O)c3cccs3)o2)cc1OC,1.4%
21,Cc1ccc(CC2CC(=O)N(c3ccc4c(c3)OCCO4)C2=O)cc1 (stereo unspecified),3.98%
22,Cn1c(CNc2nc(-c3ccccc3)cs2)nnc1SCC(=O)c1ccccc1,-1.17%
23,CCOc1ccc2c(c1)cc(CN(C(=O)CC)C1CCCCC1)c1nnnn12,10.1%
24,O=C(NCc1ccccn1)c1cnc2sccn2c1=O,-2.74%

row,SMILES,inhibition
1,Cc1ccc(NC(=O)NCC(c2cccnc2)N2CCOCC2)cc1 (stereo unspecified),-2.73%
2,CCOC(=O)CCc1c(C)c2ccc(OCc3nn[nH]n3)c(C)c2oc1=O,1.69%
3,Fc1ccc(Br)cc1/C=N/n1cnnc1,3.66%
4,Cc1cccc(-c2noc(-c3ccc(F)cc3)n2)c1,3.17%
5,CCOC(=O)N1CCN(S(=O)(=O)c2cc3c(cc2C)NC(=O)CO3)CC1,1.1%
6,Cc1ccc2c(c1)N(CC(=O)N1CCCc3ccccc31)C(=O)C(C)O2 (stereo unspecified),3.31%
7,C=C(C)CSc1nc(N)c2c3c(sc2n1)CCC3,-1.31%
8,O=C(O)C1CCN(S(=O)(=O)N2CCOCC2)CC1,4.13%
9,COc1ccc2c(c1)C(C)=CC(C)(C)N2C(=O)CNCc1ccc2c(c1)OCO2,0.73%
10,O=c1[nH]c(=O)n(Cc2ccco2)c2c1C(C(F)(F)F)(C(F)(F)F)N=C(c1ccco1)N2,3.15%
11,CCOC(=O)N1CCN(S(=O)(=O)c2cc(Br)cc3c2N(C(=O)C2CC2)CC3)CC1,2.46%
12,CC(=O)Oc1cc2c(C(=O)NCCN3CCOCC3)c(C)oc2c2ccccc12,-1.15%
13,COC(=O)CCNc1ccc2c(c1)OCCO2,-7.3%
14,CCCOc1ccc(/C(O)=C2/C(=O)C(=O)N(CCN(C)C)C2c2ccc(OC)c(OC)c2)cc1 (stereo unspecified),0.77%
15,O=S(=O)(NCCOc1cccc2cccnc12)c1ccc(F)cc1,-0.09%
16,O=C(COc1ccc(Cl)cc1)Nc1ccccc1CO,-0.12%
17,CCOc1ccccc1C1NC(=O)NC(C)=C1C(=O)OCc1ccco1 (stereo unspecified),2.19%
18,COc1ccc(CCNC(=O)CSc2nnc(-c3cccc(F)c3)o2)cc1OC,1.18%
19,CC(=O)Nc1nonc1-c1nc2ccccc2n1Cc1ccccn1,-4.81%
20,CCOc1ccc2[nH]c(=O)c(CN(CCCO)C(C)=O)cc2c1,2.29%
21,COc1ccccc1NC(=O)CSc1nnc(Cc2cccn2C)n1-c1ccc(F)cc1,2.97%
22,Cc1onc(-c2ccccc2)c1C(=O)N1CCOCC1,6.53%
23,Cc1nonc1NC(=O)c1ccccc1Br,-1.31%
24,CCOc1ccccc1C(=O)NCc1ccco1,-3.58%

# — PubChem BioAssay AID453 (PCMD, 2006)
